# Sampled rows, rich in hits. Any-hit rate of the full collection: about 21%.
# Pf growth 96h – Primary qHTS for delayed death inhibitors of the malarial parasite plastid, 96 hour incubation | P. falciparum luciferase reporter growth, 96 h | Potency, µM (series often up to 28.7 µM), usual class: inhibitors | 320,000 compounds, 6.9% hits | AID 504834, 2011; active means well fitted inhibition curve with a large enough effect; inconclusive means small, poorly fitted or top-dose-only effect, or another doubt; inactive means no such curve, though single readings can be large or run the other way
#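 P. falciparum expressing integrated firefly luciferase grown in erythrocytes (2% hematocrit, 0.05% parasitemia final) with compounds for 96 hours at 37 C, 5% CO2. Growth inhibition read as loss of luminescence after adding luciferase detection reagent.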
# Shiga toxin inh – A qHTS for Small Molecule Inhibitors of Shiga Toxin | Vero cells, Shiga toxin protein synthesis inhibition reporter | inhibition, % at 38.7 µM | 290,000 compounds, 9.2% hits; in the data active means inhibition mostly above about 28%, no sharp cut-off; inactive means mostly below about 43%
# Pf growth 48h – Primary qHTS for delayed death inhibitors of the malarial parasite plastid, 48 hour incubation; 310,000 compounds, 5.9% hits; AID 504832, 2011; Potency, µM (doses to about 28.7 µM), usual class: inhibitors; P. falciparum luciferase growth in erythrocytes, 48 h; active means well fitted inhibition curve with a large enough effect; inconclusive means small, poorly fitted or top-dose-only effect, or another doubt; inactive means no such curve, though single readings can be large or run the other way
#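 Erythrocytes infected with P. falciparum carrying an integrated firefly luciferase reporter (2% hematocrit, 0.1% parasitemia final) were exposed to compounds in RPMI 1640 with 0.5% Albumax at 37 C, 5% CO2. Growth inhibition was scored as reduced luminescence.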
# SARS PLpro yeast – qHTS of Yeast-based Assay for SARS-CoV PLP; 330,000 compounds, 0.19% hits; Potency, µM (highest dose often 32.9 µM), most hits filed as activators; AID 485353, 2010; S. cerevisiae expressing SARS-CoV PLpro, growth rescue; further: nearly all actives have a fitted effect of over 55% in size
# Cycloheximide cs – Cycloheximide Counterscreen for Small Molecule Inhibitors of Shiga Toxin; cell reporter, cycloheximide protein synthesis inhibition counterscreen; max response, %; 300,000 compounds, 12% hits; AID 2314, 2010; in the data active means max response mostly above about 13%, no sharp cut-off; inactive means mostly below about 14%; further: read at 38.3 µM for the half of the compounds with a filed dose
# NS1 function inh – qHTS Assay for Inhibitors of Influenza NS1 Protein Function; Potency, µM (doses to about 46.1 µM); AID 2326, 2010; 270,000 compounds, 0.4% hits; further: actives are rising curves; nearly all actives have a fitted effect of over 50% in size
#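 Growth recovery, yeast-based: influenza A NS1 expressed in S. cerevisiae causes slow growth, and suppressors are detected by OD600. The parent strain without NS1 is used as positive control.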
# Hits are given with their value; n = inactive; u = inconclusive; x = not tested or not shown; [ ] = dose if it differs, or a comment. Unless noted, the call rests on the fitted dose curve.
SMILES,Pf growth 96h,Shiga toxin inh,Pf growth 48h,SARS PLpro yeast,Cycloheximide cs,NS1 function inh
Cc1ccc(S(=O)(=O)Nc2ccc(N=Nc3ccc(O)cc3)cc2)cc1,n,n,n,n,n,n
O=C(Cc1c(O)c2ccccc2[nH]c1=O)NCc1ccccc1F,n,94,n,n,60,n
CS(=O)c1ccccc1COC(=O)Nc1cccc(Cl)c1 (stereo not given),n,n,n,n,n,n
CCOc1cccc(C(=O)Nc2nnc(-c3ccco3)s2)c1,n,92,u,n,31,n
CC1C(=O)C(=O)C=CN1C (stereo not given),n,x,u,x,x,x
Cc1cccc(CC(=O)c2c[nH]c3ccccc23)c1,n,51.2,n,n,n,n
COCC(=O)N(Cc1cc2ccccc2[nH]c1=O)c1ccc(OC)cc1,n,n,n,n,n,n
O=C(O)Cc1sc(-c2cccnc2)nc1-c1ccc(Br)cc1,n,n,n,n,n,x
CN(C)c1nc(Nc2ccccc2)nc(N(C)C)n1,n,n,n,n,n,n
COc1ccc(CCn2c(-c3cc([N+](=O)[O-])cc([N+](=O)[O-])c3)nc3nc4ccccc4nc32)cc1,0.74µM,n,u,n,n,n
CCCCN(Cc1ccco1)S(=O)(=O)c1csc(C(N)=O)c1,9.3µM,n,n,n,n,n
O=C(Nc1ccccc1)c1ccccc1OCc1ccc(S(=O)(=O)N2CCOCC2)cc1,n,n,n,n,n,x
C=CCn1c(SCC(=O)N2CCCC2)nc2c([nH]c3ccccc32)c1=O,n,n,n,n,n,n
COc1ccc(C2=NC(c3ccccc3)CO2)cc1 (stereo not given),n,96,n,n,56,n
O=C(NCCc1ccccc1)c1cc(S(=O)(=O)N2CCOCC2)ccc1F,x,n,n,n,19,n
COc1ccc(/C=C/C(=O)NCC(=O)N/N=C(/CCC(=O)O)c2ccccc2)cc1,n,n,n,n,n,n
CCNC(=O)c1cc(S(=O)(=O)N2CCSCC2)ccc1OC,u,n,n,n,n,n
CCc1cc(C(=O)N2CCCC(C(=O)c3ccc(C(F)(F)F)cc3)C2)n(C)n1 (stereo not given),n,n,n,n,n,n
O=[N+]([O-])c1cccc(/C=C2\CCC(/C=N/Nc3ccc4ccccc4n3)=C2N2CCOCC2)c1,0.41µM,n,u,n,17,n
O=C1C(=O)c2ccccc2C([O-])=C1[n+]1ccccc1,7.4µM,n,3.7µM,n,n,n
O=C(NCCCN1CCCC1)C1CCN(C(=O)c2cc3sccc3n2Cc2ccc(F)cc2)CC1,10.4µM,n,x,n,n,n
O=C(CSc1nnc(CCc2ccccc2)n1-c1ccc(Cl)cc1)c1ccccc1,u,n,n,n,n,u
O=C(c1ccccc1)c1c(O)cc(-c2ccccc2)oc1=O,n,n,n,n,n,n
CCOc1ccc(N(CC(=O)Nc2ccc(C)c(Cl)c2)S(C)(=O)=O)cc1,n,n,n,n,24.5,n
COc1cc(OC)c(NC(=O)Nc2cc(C)on2)cc1Cl,x,n,x,x,n,x
SMILES,Pf growth 96h,Shiga toxin inh,Pf growth 48h,SARS PLpro yeast,Cycloheximide cs,NS1 function inh
CN1CCN(c2ccccc2NC(=O)c2ccc(-c3ccccc3)cc2)CC1,x,n,u,n,n,n
Cc1cc(O)c(C(=O)/C=C/c2ccccc2)c(=O)o1,u,44,u,n,n,n
c1ccc(C(CN2CCOCC2)c2ccccc2)cc1,8.3µM,n,n,n,n,n
Cc1cccnc1NC(=O)c1sc2ccccc2c1Cl,n,90.0,n,n,50.7,n
COc1ccc(OC)c(NC(=O)C2CCN(Cc3cnn(-c4ccccc4)c3-n3cccc3)CC2)c1,u,n,x,n,n,n
Cc1cccc(NC(=O)CSc2nsc(SCC(=O)Nc3cccc(C)c3)c2C#N)c1,n,n,n,n,11.7,n
CSc1ccc(/C=N/NC(=O)c2cccc(O)c2)cc1,n,n,n,n,27.0,n
O=C(COc1ccc2ccccc2c1)NC1CC1,n,70,x,n,43,n
Cc1cc(C)cc(C(=O)NCC(=O)NCCc2c[nH]c3ccccc23)c1,n,n,n,n,n,n
Cn1c(=O)c2cn(-c3ccccc3)cc2n(C)c1=O,n,n,n,n,n,n
COc1cc(O)c2c(=O)c3c(O)ccc(O)c3oc2c1,x,x,x,n,x,x
C/C(=N\NC(=O)C1CCCC1)c1ccc(Cl)cc1Cl,n,n,n,n,n,n
Cc1ccccc1-c1cc(C(=O)NCc2cccs2)nn1CC1CC(c2cccc([N+](=O)[O-])c2)=NO1 (stereo not given),2.1µM,x,3.3µM,n,x,x
COc1ccc(-c2nnc(SC(C)C(=O)Nc3cccc(Cl)c3)o2)cc1 (stereo not given),n,66,n,n,n,n
O=C(Nc1ccc2c(c1)OCO2)OCc1ccccc1,x,81.3,n,n,24.5,n
COc1cccc(NC(=O)c2sc(Cl)nc2C)c1,n,x,n,n,13,n
N#C/C(=N\Nc1cccc([N+](=O)[O-])c1)C(=O)c1ccc(Br)cc1,u,n,u,n,n,x
CN(C)c1ccc(C(=O)N/N=C/c2ccccn2)cc1,9.3µM,75,n,n,58,n
CCSc1nsc(NC(=O)Nc2ccc(F)cc2F)n1,n,87.1,n,n,59.2,n
O=C(Nc1ccc2c(c1)OCO2)C1CC(c2ccccc2Cl)=NO1 (stereo not given),n,48,n,n,n,n
O=C1NC2(CCCCC2)Cc2ccccc21,n,n,n,n,n,n
CCCCN(C)C/C(O)=C(\C#N)c1nc(-c2ccccc2)cs1,n,33,x,n,n,n
O=C(NC(=S)Nc1ccccc1[N+](=O)[O-])c1ccccc1,n,96,n,n,45,n
O=C(NCc1ccc2c(c1)OCO2)c1ccc2c(c1)OCCO2,n,18,x,n,n,n
CN1CCN(C(=S)NC(=O)/C=C/c2cccc3ccccc23)CC1,n[5.75 µM],n,n,n,n,n
COc1ccc(Cc2nc3ccc(C(=O)NCc4cc(C)no4)cc3o2)cc1OC,u,n,u,n,n,n
O=C(NN=C1CCCC1)c1cc(O)cc(O)c1,u,n,n,n,n,n
COc1ccc(N(CC(=O)Nc2ccc3c(c2)OCO3)S(=O)(=O)c2ccccc2)cc1,n,n,u,n,n,n
O=C(NCc1ccccn1)C(F)(F)C(F)(F)C(=O)NCc1ccccn1,n,n,n,n,n,u
O=S(=O)(Nc1ncccn1)c1ccc(NC(=S)Nc2cccc(Cl)c2)cc1,n,n,n,n,n,n
